PLK1 PBD inh: blocks phosphopeptide binding to human PLK1 polo-box domain. Potency, µM, for the others: max response, negative = inhibition, actives largely listed as inhibitors. P53350. hit rate 2.8% among 360,000. Plk1 PBD binding of FITC phosphopeptide, fluorescence polarization; also: series mostly up to about 57 µM; nearly all actives have a fitted effect of over 65% in size
Target sequence (P53350 whole entry, looked up, the tested form may be a part): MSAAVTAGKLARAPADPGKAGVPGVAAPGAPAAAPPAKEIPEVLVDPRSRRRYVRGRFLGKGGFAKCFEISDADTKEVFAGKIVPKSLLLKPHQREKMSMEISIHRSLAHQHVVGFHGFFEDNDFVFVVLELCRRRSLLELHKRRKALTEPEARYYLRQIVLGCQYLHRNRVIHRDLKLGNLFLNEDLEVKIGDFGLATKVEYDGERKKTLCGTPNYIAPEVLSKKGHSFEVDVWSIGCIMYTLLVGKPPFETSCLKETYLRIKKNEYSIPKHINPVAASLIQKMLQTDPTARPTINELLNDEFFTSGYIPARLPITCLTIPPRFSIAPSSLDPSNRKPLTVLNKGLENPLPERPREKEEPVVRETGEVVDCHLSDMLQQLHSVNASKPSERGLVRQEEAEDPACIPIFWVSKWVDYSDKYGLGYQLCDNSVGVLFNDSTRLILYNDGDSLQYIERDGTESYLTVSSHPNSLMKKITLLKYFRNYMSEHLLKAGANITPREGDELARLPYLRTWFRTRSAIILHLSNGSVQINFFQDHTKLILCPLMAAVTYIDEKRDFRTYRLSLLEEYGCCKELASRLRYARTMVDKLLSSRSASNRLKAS
TDP1 inh: inhibitors of human tyrosyl-DNA phosphodiesterase TDP1 | Q9NUW8 | recombinant TDP1, AlphaScreen DNA substrate cleavage | Potency, µM (top dose mostly 130 µM), without a hit: top-dose activity change, negative = inhibition, actives largely listed as inhibitors | hit rate 0.28% among 350,000; also: nearly all actives have a fitted effect of over 40% in size
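Recombinant E. coli-expressed Tdp1 (1 nM) preincubated with compound 15 min at RT, then 5'-biotin/3'-phosphotyrosine-FITC DNA substrate (15 nM) added for 5 min. AlphaScreen beads (10 ug/ml) added, 10 min RT; tyrosine-FITC cleavage read as signal loss.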
VDR inh: vitamin D3 receptor (human) inhibition; P11473; VDR-SRC2-3 peptide fluorescence polarization, 2 h; hit rate 0.93% among 400,000; AID 504847; Potency, µM, for inactives: max response, negative = inhibition, usual class: inhibitors
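The screen uses fluorescence polarization to detect compounds that interfere with recruitment of the SRC2-3 coactivator peptide to VDR; plates are read after 2 h at room temperature.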
DT40 TDP1 no CPT: qHTS for Inhibitors of human tyrosyl-DNA phosphodiesterase 1 (TDP1): qHTS in cells in absence of CPT; DT40 Tdp1-/- hTDP1 cells, no CPT, ATP luminescence, 48 h; Potency, µM (highest dose often 46.2 µM), for inactives: at the top dose activity change, negative = growth inhibition, hits mostly inhibitors; hit rate 15% among 420,000; also: nearly all actives have a fitted effect of over 55% in size
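Chicken DT40 Tdp1-/- cells stably complemented with human TDP1 were seeded at 400 cells/well with DMSO in place of 20 nM camptothecin. After compound pinning, cells grew at least 48 hr at 37 °C; viability read by CellTiter-Glo luminescence.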
TDP1 cell CPT: DT40-hTDP1 cell growth loss with CPT. chicken DT40 Tdp1-/-;hTDP1 cells + 20 nM CPT, ATP luminescence, 48 h. Potency, µM (doses to about 46.2 µM), for inactives: at the top dose activity change, negative = growth inhibition, most hits filed as inhibitors. hit rate 12% among 420,000; also: nearly all actives have a fitted effect of over 55% in size
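Chicken DT40 Tdp1-/- cells complemented with human TDP1, 400 cells/well, exposed to compounds plus 20 nM camptothecin for at least 48 h at 37 C; viability read as ATP content by CellTiter-Glo luminescence.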
KAT2A inh: inhibitors of human GCN5L2 histone acetyltransferase; Q92830; GCN5L2 HAT assay, ThioGlo1 CoA-SH fluorescence; Potency, µM (top dose mostly 58.9 µM), without a hit: at the top dose activity change, negative = inhibition, usual class: inhibitors; hit rate 0.21% among 390,000; AID 504327
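Fluorescence readout, Ex340nm/Em540nm: ThioGlo1 (50uM final) reacts with free CoA thiol released as 20nM GCN5L2 acetylates H3(1-25) peptide (75uM) using acetyl-CoA (70uM). Compound and enzyme sat 15 min beforehand; 20 min room-temperature reaction.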
* hit, by the source's call; [ ] = another dose, or the depositor's remark. Hits are enriched below; roughly 18% of the tested compounds scored in any of these assays. Calls follow the shape of the dose curve; as a rule, active = well fitted curve in the direction sought with a large enough effect; inconclusive = small, poorly fitted or top-dose-only effect, or another doubt; inactive = no such curve, though single readings can be large; an effect the other way counts as inactive or inconclusive. % is scaled to controls: 0 for no effect and ±100 for the full control effect; potency is read from the fitted curve at half-maximal effect.

Screening Cc1ccc(-c2sc(C(=O)Nc3ccc(Br)cc3)cc2CC(=O)O)cc1 returned TDP1 inh 4%, VDR inh -2%, DT40 TDP1 no CPT -1%, TDP1 cell CPT 2% and KAT2A inh 0%.
Cc1cc2oc(=O)cc(Cn3nnc(-c4ccc(Cl)cc4)n3)c2cc1C(C)C was read as TDP1 inh 3% and KAT2A inh -13%.
Screening Cc1ccc(/C=C2\CCC(C3CCCC3)C2=O)cc1 (configuration not stated) returned PLK1 PBD inh 1%, TDP1 inh 3%, VDR inh 4%, DT40 TDP1 no CPT 3%, TDP1 cell CPT 1% and KAT2A inh -1%.
Screening c1ccc(-c2csc3ncnc(N4CCc5ccccc5C4)c23)cc1 returned PLK1 PBD inh 0%, TDP1 inh -1%, VDR inh -2%, DT40 TDP1 no CPT 16µM*, TDP1 cell CPT inconclusive and KAT2A inh 9%.
`CCOC(=O)c1c(Nc2ccc(C)c(C)c2)nnc(-c2ccccc2)c1-c1ccccc1` gave VDR inh -11%, DT40 TDP1 no CPT 16µM*, TDP1 cell CPT inconclusive and KAT2A inh -16%.
`COc1ccc(C(=O)COC(=O)C2CCN(c3ccc(C(F)(F)F)cn3)CC2)c(OC)c1` gave PLK1 PBD inh -1%, TDP1 inh -13%, VDR inh 2%, DT40 TDP1 no CPT 21µM*, TDP1 cell CPT inconclusive and KAT2A inh -12%.
`CCN(CC1CCCN(CCc2cccc(OC)c2)C1)C(=O)c1ccoc1` (configuration not stated) gave PLK1 PBD inh -4%, TDP1 inh 3%[56.1 µM], VDR inh -17%, DT40 TDP1 no CPT -2%, TDP1 cell CPT 10% and KAT2A inh 0%.
O=CNc1cc(-c2ccccc2)cn2c(-c3ccc(F)c(Cl)c3)cnc12 was read as PLK1 PBD inh -18%, DT40 TDP1 no CPT 23µM* and TDP1 cell CPT 23µM*.
`Cc1ccc2c(c1)N(C(=O)N1CCC(C(=O)NCc3cccc(Br)c3)CC1)CCO2` gave TDP1 inh -4%, VDR inh 10%, DT40 TDP1 no CPT 21µM*, TDP1 cell CPT inconclusive and KAT2A inh -4%.
O=C(O)COc1ccccc1/C=N/NC(=O)CSc1nc2ccccc2n1Cc1ccc(Cl)cc1 was read as PLK1 PBD inh inconclusive, TDP1 inh 0%, VDR inh -18%, DT40 TDP1 no CPT -3%, TDP1 cell CPT 3% and KAT2A inh -1%.
Screening O=C(Nc1ccc(N2CCOCC2)c(S(=O)(=O)Nc2ccccc2Cl)c1)c1ccccc1 returned PLK1 PBD inh 4%, TDP1 inh 0%, VDR inh 15%, DT40 TDP1 no CPT inconclusive, TDP1 cell CPT inconclusive and KAT2A inh -7%.
For Nc1ccc2c(c1)C(=O)c1cc(N)c(Cl)cc1-2 the results were PLK1 PBD inh 1%, VDR inh 17%, DT40 TDP1 no CPT -19% and TDP1 cell CPT 2%.
Screening CSC1=NC(C)(C)C=C(/C=C/c2ccc(Cl)cc2)N1 returned PLK1 PBD inh inconclusive, TDP1 inh 3%, VDR inh 32µM*, DT40 TDP1 no CPT 16µM*, TDP1 cell CPT 21µM* and KAT2A inh -15%.
For c1ccc2c(c1)N1CCCN=C1N2CCN1CCCCC1 the results were PLK1 PBD inh 27µM*, TDP1 inh -5%, VDR inh -12%, DT40 TDP1 no CPT 6%, TDP1 cell CPT -26% and KAT2A inh -5%.
N#CC1(NC(=O)CSc2nc3ccccc3o2)CCCCC1 was read as PLK1 PBD inh -24%, TDP1 inh 0%, VDR inh -26%, DT40 TDP1 no CPT inconclusive, TDP1 cell CPT -1% and KAT2A inh -4%.
For COc1ccc(Br)cc1C(C[N+](=O)[O-])c1c(N)n(C)c(=O)n(C)c1=O (configuration not stated) the results were PLK1 PBD inh -19%, TDP1 inh 6%, VDR inh inconclusive, DT40 TDP1 no CPT 3.7µM*, TDP1 cell CPT 3.7µM* and KAT2A inh -16%.
Screening COc1cc2ccc(=O)oc2c(CC=C(C)C)c1OC returned PLK1 PBD inh -13%, VDR inh -11%, DT40 TDP1 no CPT -20%, TDP1 cell CPT -25% and KAT2A inh -18%.
`CCCCC/C(=N\NC(=O)CCC(=O)NCc1ccccc1)c1ccccc1` gave PLK1 PBD inh 2%, TDP1 inh 8%, VDR inh -6%, DT40 TDP1 no CPT inconclusive, TDP1 cell CPT inconclusive and KAT2A inh 3%.
For O=C(CN1CCCc2ccccc21)N/N=C/c1c(O)ccc2ccccc12 the results were PLK1 PBD inh 13%, TDP1 inh 8%, VDR inh -11%, DT40 TDP1 no CPT 3.7µM*, TDP1 cell CPT 4.1µM* and KAT2A inh -10%.
`Cc1cc(N/N=C/c2ccccc2)nc(NCc2ccccc2)n1` gave PLK1 PBD inh 7%, TDP1 inh 8%, VDR inh 1%, DT40 TDP1 no CPT 2.6µM*, TDP1 cell CPT 4.6µM* and KAT2A inh -12%.
Cc1ccc(N2C(=N)/C(=C3/Nc4ccccc4S3)C(c3ccccc3)C2=O)cc1 (configuration not stated) was read as PLK1 PBD inh inconclusive, TDP1 inh 8%, VDR inh -5%, DT40 TDP1 no CPT 4.6µM*, TDP1 cell CPT inconclusive and KAT2A inh -16%.
CC1=NCCN1CCNC(=O)Nc1ccc(C(C)(C)C)cc1 was read as PLK1 PBD inh 3%, TDP1 inh 0%, VDR inh 3%, DT40 TDP1 no CPT -23%, TDP1 cell CPT -5% and KAT2A inh 0%.
`COc1ccc(Cl)cc1NC(=O)CCc1c(C)nc2c(c1C)c(=O)n(C)c(=O)n2C` gave TDP1 inh 5%, VDR inh -15%, DT40 TDP1 no CPT -13%, TDP1 cell CPT 2% and KAT2A inh -3%.
`COc1cccc(C2=NC(C)(C)NC(c3ccccc3O)C2)c1` (configuration not stated) gave PLK1 PBD inh -26%, TDP1 inh 5%, VDR inh inconclusive, DT40 TDP1 no CPT 18µM*, TDP1 cell CPT 15µM* and KAT2A inh -1%.
For COCOc1ccc(OC)cc1C(=O)/C=C/c1ccc(OC)c(Br)c1 the results were TDP1 inh 12% and VDR inh 40µM*.
Screening CN1CCN(c2ccc([N+](=O)[O-])cc2NC(=O)c2cccs2)CC1 returned PLK1 PBD inh 7%, TDP1 inh 4%, VDR inh inconclusive, DT40 TDP1 no CPT 23µM*, TDP1 cell CPT inconclusive and KAT2A inh 0%.

High-throughput results (PubChem)
